Screen size: about 340,000 compounds; about 1,000 (0.29%) were called active. The full list was thinned out, with actives kept by preference. Values without a mark were called inactive.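 Rule for the calls: active = mean replicate activation score at least 90 and every replicate individually at or above 90; inconclusive = only one of the two criteria met; inactive = neither criterion met.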

Results on 41 compounds are retold here after PubChem BioAssay AID602342 (Broad Institute, 2012).

The nature of the assay: compounds raising miR-122 luciferase sensor output – cell-based, single point, plate reader, miR-122 inhibitor project, primary screen (AID 602342).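 Note: higher luciferase means less miR-122 activity so hits act as miR-122 inhibitors.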 The note with it: Huh7 miR-122 Renilla luciferase sensor, 48 h, hits give high values, neutral wells = 0, positive control = 100.

`C[C@H](CO)N1C[C@H](C)[C@H](CN(C)C(=O)Nc2ccccc2C(F)(F)F)OCc2cn(nn2)CCCC1=O`: for the setting “at 16.7 µM unless noted”, the activation (reporter increase) is -4.03%.

In the case of `N=c1n(Cc2ccc(Cl)cc2)c2ccccc2n1CC(O)c1ccco1` (configuration not stated), the activation (reporter increase) (at 16.7 µM unless noted) was 262% [at 12.5 µM] (active).

For the compound `Cn1c(=N)n(CC(O)c2cccs2)c2ccccc21` (configuration not stated), the activation (reporter increase) (at 16.7 µM unless noted) is -2.61% [at 12.5 µM].

In the case of `C[C@H](CO)N1C[C@H](C)[C@@H](CN(C)C(=O)Nc2ccc3c(c2)OCO3)OCCCC[C@H](C)Oc2ccc(NC(=O)Nc3ccc(F)cc3)cc2C1=O`, the activation (reporter increase) (at 16.7 µM unless noted) is -4.3%.

For the compound `Cc1noc(C)c1S(=O)(=O)N(C)C[C@@H]1OCCCC[C@H](C)Oc2ccc(NC(=O)Nc3ccc4c(c3)OCO4)cc2C(=O)N([C@H](C)CO)C[C@H]1C`, the activation (reporter increase) (at 16.7 µM unless noted) was -8.18%.

For `O=C(Nc1ccccc1)[C@@H]1[C@@H](CO)[C@@H]2Cn3c(cccc3=O)[C@@H]2N1C(=O)C1CC1`, the activation (reporter increase) (at 16.7 µM unless noted) is -0.104%.

On to `C[C@@H]1CN([C@H](C)CO)C(=O)c2cc(NC(=O)c3ccccc3)ccc2O[C@@H](C)CCCCO[C@H]1CN(C)C(=O)c1ccncc1`, for which the activation (reporter increase) (at 16.7 µM unless noted) was -8.54%.

For `C[C@H](CO)N1C[C@H](C)[C@@H](CN(C)S(=O)(=O)c2ccc(F)cc2)Oc2ccc(NC(=O)CCC(F)(F)F)cc2C1=O`, the activation (reporter increase) reads like this: (at 12.5 µM) 1.48%; (at 16.7 µM) -2.79%.

Consider `C[C@H]1CN([C@@H](C)CO)C(=O)Cc2cc(NS(=O)(=O)c3ccccc3)ccc2O[C@@H]1CN(C)Cc1ccc(C(=O)Nc2ccccc2N)cc1`, for which the activation (reporter increase) (at 16.7 µM unless noted) is -6.43%.

On to `Cc1ccc(S(=O)(=O)Nc2ccc3c(c2)CC(=O)N([C@@H](C)CO)C[C@H](C)[C@H](CN(C)Cc2ccc(C(=O)Nc4ccccc4N)cc2)O3)cc1`, for which the activation (reporter increase) (at 16.7 µM unless noted) was 252% (active).

In the case of `COc1ccc(S(=O)(=O)N(C)C[C@@H]2Oc3ccc(NC(=O)CCC(F)(F)F)cc3C(=O)N([C@@H](C)CO)C[C@H]2C)cc1`, the activation (reporter increase) (at 16.7 µM unless noted) was -0.455%.

On to `Cc1ccc(S(=O)(=O)N(C)C[C@H]2Oc3ccc(NC(=O)CCC(F)(F)F)cc3C(=O)N([C@@H](C)CO)C[C@H]2C)cc1`, for which the activation (reporter increase) (at 16.7 µM unless noted) is 99.9% (active).

Regarding `C[C@H]1CN([C@@H](C)CO)C(=O)Cc2cc(NS(=O)(=O)c3ccccc3)ccc2O[C@H]1CN(C)Cc1ccc(C(=O)Nc2ccccc2N)cc1`, the activation (reporter increase) (at 16.7 µM unless noted) was 71.5%.

Take `COCC(=O)Nc1ccc2c(c1)C(=O)N(C)[C@H]1CC[C@H](CC(=O)Nc3ccccc3)O[C@H]1CO2`: the activation (reporter increase) (at 16.7 µM unless noted) was 1.21%.

Consider `NCC[C@@H]1CC[C@@H](NC(=O)C2CCCC2)[C@H](CO)O1`, for which the activation (reporter increase) (at 16.7 µM unless noted) is -3.47%.

On to `CC(C)C#Cc1ccc([C@@H]2[C@@H](CO)N3CCCCN(C(=O)c4ccc5c(c4)OCO5)C[C@H]23)cc1`, for which, for the setting “at 16.7 µM unless noted”, the activation (reporter increase) is -24%.

Regarding `Cc1c(-c2ccccc2)cn2c1-c1ccc(C)n1CC2`, where the note is “at 16.7 µM unless noted”, the activation (reporter increase) was 248% [at 12.5 µM] (active).

For the compound `C[C@H]1CCCCO[C@H](CN(C)S(=O)(=O)c2cn(C)cn2)[C@@H](C)CN([C@@H](C)CO)C(=O)c2cc(NC(=O)C3CCCCC3)ccc2O1`, under “at 16.7 µM unless noted”, the activation (reporter increase) was 1.57%.

With `CCCNC(=O)N(C)C[C@@H]1Oc2ncc(C#CC(C)C)cc2C(=O)N([C@H](C)CO)C[C@H]1C`, the activation (reporter increase) (at 16.7 µM unless noted) was -5.52%.

Regarding `CN1c2ccc(-c3ccccc3)cc2[C@H]2[C@H](CCN2C(=O)c2ccc3c(c2)OCO3)[C@H]1CO`, the activation (reporter increase) (at 16.7 µM unless noted) was 72.9%.

In the case of `CC(C)CNS(=O)(=O)c1ccc(OCC(=O)Nc2ccc3c(c2)OCO3)c(Cl)c1`, the activation (reporter increase) (at 16.7 µM unless noted) is 303% [at 12.5 µM] (active).

On to `O=C(COc1ccc(Cl)cc1)Nc1ccc2c(c1)OCO2`, for which the activation (reporter increase) (at 16.7 µM unless noted) is -4.55% [at 12.5 µM].

Regarding `CC(C)CNS(=O)(=O)c1ccc(C(=O)Nc2ccc3c(c2)OCO3)cc1`, the activation (reporter increase) (at 16.7 µM unless noted) is 39.9% [at 12.5 µM].

For the compound `COc1ccc(S(=O)(=O)Nc2ccc3c(c2)C(=O)N([C@@H](C)CO)C[C@H](C)[C@@H](CN(C)C(=O)NC(C)C)OCCCC[C@H](C)O3)cc1`, where the note is “at 16.7 µM unless noted”, the activation (reporter increase) was 15.2%.

Consider `C[C@@H]1CN([C@H](C)CO)C(=O)c2cccc(NS(=O)(=O)c3ccc(F)cc3)c2O[C@@H]1CN(C)S(=O)(=O)c1ccccc1`, for which, for the setting “at 16.7 µM unless noted”, the activation (reporter increase) was -5.32%.

As for `COCCn1c(SCC(=O)c2[nH]c(C)c(C(C)=O)c2C)nc2ccccc2c1=O`, the activation (reporter increase) (at 16.7 µM unless noted) was 272% [at 12.5 µM] (active).

In the case of `Cc1ccc(C(=O)Oc2ccc(C(=S)N3CCOCC3)cc2)cc1`, under “at 16.7 µM unless noted”, the activation (reporter increase) is -1.88% [at 12.5 µM].

`CNC(=O)C[C@@H]1CC[C@H]2[C@H](COc3ccc(NC(=O)c4cccc(OC)c4)cc3C(=O)N2C)O1`: the activation (reporter increase) (at 16.7 µM unless noted) was -50%.

For `CC(C)NC(=O)N(C)C[C@H]1Oc2ncc(C#CC3CCCCC3)cc2C(=O)N([C@H](C)CO)C[C@@H]1C`, the activation (reporter increase) (at 16.7 µM unless noted) was -2.95%.

Turning to `CC(C)c1cc(C(=O)O)on1`, the activation (reporter increase) (at 16.7 µM unless noted) is 8.11% [at 12.5 µM].

In the case of `CCOc1ccc(C(=O)Nc2cccc(-c3ccc4nncn4n3)c2)cc1`, the activation (reporter increase) (at 16.7 µM unless noted) is -5.49% [at 12.5 µM].

As to `C[C@@H]1CCCCO[C@H](CN(C)C(=O)c2ccccc2)[C@H](C)CN([C@H](C)CO)C(=O)c2cc(N(C)C)ccc2O1`, the activation (reporter increase) (at 16.7 µM unless noted) was -6.07%.

As to `CC(C)c1cc(C(=O)O)n[nH]1`, the activation (reporter increase) (at 16.7 µM unless noted) was 143% [at 12.5 µM] (active).

Consider `CC(C)NC(=O)Nc1ccc2c(c1)C(=O)N([C@H](C)CO)C[C@@H](C)[C@H](CN(C)S(C)(=O)=O)O2`, for which the activation (reporter increase) (at 16.7 µM unless noted) was 3.33%.

For the compound `COCCn1c(SCC(=O)Nc2ccc3c(c2)CCC3)nc2ccccc2c1=O`, the activation (reporter increase) (at 16.7 µM unless noted) was 1.43% [at 12.5 µM].

For `CN(C)CCCNC(=O)C[C@@H]1C=C[C@H](NC(=O)Cc2cccnc2)[C@H](CO)O1`, for the setting “at 16.7 µM unless noted”, the activation (reporter increase) is 15.8%.

Take `CO[C@H]1CN(C)C(=O)c2ccc(NC(=O)Cc3ccccc3)cc2OC[C@@H](C)N(C(C)=O)C[C@H]1C`: the activation (reporter increase) (at 16.7 µM unless noted) is -19.6%.

Turning to `CC(=O)N(C)C[C@H]1Oc2ncc(-c3cccc(F)c3)cc2C(=O)N([C@@H](C)CO)C[C@H]1C`, for the setting “at 16.7 µM unless noted”, the activation (reporter increase) is -3.49%.

In the case of `COc1ccc(OC)c(S(=O)(=O)Nc2cccc(-c3ccc4nncn4n3)c2)c1`, the activation (reporter increase) (at 16.7 µM unless noted) was 333% [at 12.5 µM] (active).

As for `COc1ccc(OC)c(S(=O)(=O)Nc2c(C)nn(C)c2C)c1`, the activation (reporter increase) (at 16.7 µM unless noted) is 21.9% [at 12.5 µM].

As for `C[C@@H]1CN([C@H](C)CO)C(=O)Cc2cc(NS(=O)(=O)c3ccc(F)cc3)ccc2O[C@H]1CN(C)C`, the activation (reporter increase) (at 16.7 µM unless noted) was 4.8%.
